# Data as given in paper PMC4336329 (PLoS ONE, 2015).
# The campaign covered roughly 310,000 compounds. About 14,000 (4.5%) showed an effect of 50% or more. The effect is printed as a negative number. The full list was thinned out, with strong results kept by preference.
# Target: human ether-à-go-go-related gene (hERG) potassium channel (human, UniProt Q12809)
# Assay: primary screen, population patch clamp on CHO cells stably expressing hERG; higher = less effect of the substance
# 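Also: peak tail current of the secondary pulse compared with the same well before compound.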
# Sequence of human ether-à-go-go-related gene (hERG) potassium channel (Q12809 whole entry, looked up): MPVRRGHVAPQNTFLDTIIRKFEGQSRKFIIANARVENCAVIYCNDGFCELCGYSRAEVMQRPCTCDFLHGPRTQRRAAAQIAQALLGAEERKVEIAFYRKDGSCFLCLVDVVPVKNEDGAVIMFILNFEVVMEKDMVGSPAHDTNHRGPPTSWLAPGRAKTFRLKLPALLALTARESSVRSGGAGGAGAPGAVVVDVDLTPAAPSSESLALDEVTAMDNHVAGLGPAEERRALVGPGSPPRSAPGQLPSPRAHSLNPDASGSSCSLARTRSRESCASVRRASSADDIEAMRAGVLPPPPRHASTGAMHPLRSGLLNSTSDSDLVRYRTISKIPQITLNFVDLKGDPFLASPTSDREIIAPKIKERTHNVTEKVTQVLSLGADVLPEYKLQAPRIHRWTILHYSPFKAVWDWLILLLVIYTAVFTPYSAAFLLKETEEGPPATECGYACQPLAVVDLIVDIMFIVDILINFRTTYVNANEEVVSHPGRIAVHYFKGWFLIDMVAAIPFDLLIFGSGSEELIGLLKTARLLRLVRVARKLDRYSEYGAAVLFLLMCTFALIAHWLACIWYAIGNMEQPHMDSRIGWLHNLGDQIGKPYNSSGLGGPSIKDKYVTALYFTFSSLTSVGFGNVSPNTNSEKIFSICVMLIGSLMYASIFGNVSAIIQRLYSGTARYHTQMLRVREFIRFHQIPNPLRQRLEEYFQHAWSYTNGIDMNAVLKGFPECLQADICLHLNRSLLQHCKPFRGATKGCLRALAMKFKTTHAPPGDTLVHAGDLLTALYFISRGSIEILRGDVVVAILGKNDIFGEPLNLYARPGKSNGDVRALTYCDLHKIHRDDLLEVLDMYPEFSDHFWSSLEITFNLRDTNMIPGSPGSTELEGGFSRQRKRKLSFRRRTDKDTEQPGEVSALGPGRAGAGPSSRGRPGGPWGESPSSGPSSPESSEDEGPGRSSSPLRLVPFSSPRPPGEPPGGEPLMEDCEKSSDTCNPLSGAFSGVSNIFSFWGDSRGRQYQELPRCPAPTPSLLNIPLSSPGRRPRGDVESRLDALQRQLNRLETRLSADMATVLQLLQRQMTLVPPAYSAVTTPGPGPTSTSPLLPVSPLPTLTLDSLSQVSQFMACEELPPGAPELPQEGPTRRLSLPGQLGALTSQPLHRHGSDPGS
row,SMILES,"hERG current change (%, negative = inhibition) at 10uM [%]"
1,Cc1ccc(S(=O)(=O)c2nc(-c3ccccc3)oc2NCCN2CCOCC2)cc1,3.12
2,CCOc1ccccc1C(=O)NC(C(=O)NCc1ccc(F)cc1)C(C)C (centres unmarked),-14.7
3,CC(Sc1nnc(COc2ccc(Cl)cc2)n1Cc1ccccc1)C(=O)O (centres unmarked),3.06
4,O=C(Cc1ccc(F)cc1)Nc1c(C(=O)N2CCN(c3ncccn3)CC2)oc2ccccc12,-56
5,Cc1ccc(S(=O)(=O)N(C)C)cc1NC(=O)c1ccc(-n2cncn2)c([N+](=O)[O-])c1,-38.8
6,Cc1cc(NC(=O)CSc2nnc(-c3ccc(Br)o3)n2Cc2ccccc2)no1,-51.2
7,COCCn1c(C(C)C)nc2ccccc21,4.45
8,COc1ccc(C(=O)Nc2ccc(N3CCN(C)CC3)cc2)cc1OC,-11.9
9,Cc1ccc(C)c(Nc2ccc(C(=O)NCCc3ccccc3)cn2)c1,-20.9
10,CNC(=O)c1sc(-c2cccnc2)nc1C,-34.7
11,O=C(Cc1ccccc1)N1CCN(C(=O)c2cccs2)CC1,6.2
12,Cn1c(-c2ccc(Br)cc2)cnc1NCc1ccc(C#N)cc1.O=C(O)C(=O)O,-76.6
13,CC(=O)CCc1ccc(OCC(O)CNCCOc2ccc(C)cc2)cc1 (centres unmarked),-55.9
14,Clc1ccc(CN2CCCCCC2)cc1Cl,-7.66
15,O=c1cccc2n1CC1CC2CN(c2ncnc3c2cnn3-c2ccccc2)C1 (centres unmarked),-30
16,COCCn1c(SCC(=O)Nc2cccnc2Cl)nc2cc(Cl)ccc2c1=O,-29.6
17,CCN1CCN(C(CNS(=O)(=O)c2ccc(OC)cc2)c2cccnc2)CC1 (centres unmarked),-45.4
18,Cc1c(OCC(F)(F)F)ccnc1CSc1nc2ccccc2[nH]1,20.6
19,Cn1c(SCc2cccc([N+](=O)[O-])c2)nc2c(c1=O)SCC2,-36.6
20,Cc1cccc(-n2cc(-c3ccc([N+](=O)[O-])cc3)[nH]c2=S)c1,-2.96
21,O=C(c1ccc(Cn2cc(Cl)cn2)cc1)N1CCN(c2ccccc2)CC1,-58.4

row,SMILES,"hERG current change (%, negative = inhibition) at 10uM [%]"
1,COc1ccc(CNC(=O)CCS(=O)(=O)c2ccc(Br)cc2)cc1,7.33
2,CCOc1ccc(C2NCCc3cc(OC)c(OC)cc32)cc1OC (centres unmarked),12.3
3,O=C(Nc1cccc(Cl)c1)c1cc([N+](=O)[O-])ccc1N1CCN(CCO)CC1,-53
4,O=c1c(C(c2ccc(Cl)cc2)c2c(O)nc3n(c2=O)CCCS3)c(O)nc2n1CCCS2,21.3
5,CN(Cc1ccccc1)C(=O)COC(=O)c1cc([N+](=O)[O-])ccc1N1CCOCC1,-56.7
6,COc1ccc(N2CC(C(=O)Nc3ccc(F)cc3F)CC2=O)cc1 (centres unmarked),-0.618
7,Cc1cc(=O)n2[nH]c(C(F)(F)F)c(-c3ccccc3)c2n1,3.6
8,Cc1ccccc1NC(=S)N1CCN(Cc2ccc3c(c2)OCO3)CC1,-10.3
9,CC(C)[C@H](NC(=O)c1ccco1)C(=O)NC12CC3CC(CC(C3)C1)C2,-5.81
10,CC(=O)c1cccc(N(CC(=O)Nc2cc(C)cc(C)c2)S(C)(=O)=O)c1,13.3
11,CC1(C)C(c2ccccc2)=NC(c2cccnc2)=[N+]1[O-],14.8
12,O=C(c1cc(-c2ccccc2)nc2ccccc12)N1CCCC1,2.55
13,Cc1cc(C(=O)Nc2ccccc2Cl)c2ccccc2n1,-2.16
14,CCC(=O)N(C(=O)CC)N1CCN(c2ccncc2S(=O)(=O)N2CCCCC2)CC1,-52.5
15,COc1ccc(O)c(CN2CCCC(N3CCc4ccccc4C3)C2)c1 (centres unmarked),-46.6
16,COc1ccc(/C=C/C(=O)c2ccc[nH]2)c(OC)c1OC,-4.89
17,COC(=O)c1ccc(OCC(O)CN2CCC(C)CC2)cc1 (centres unmarked),-15.3
18,CCOC(=O)Cn1c(=O)c2c(nc3n2CCCCN3c2ccc(OCC)cc2)n(C)c1=O,-41.4
19,O=C(O)c1ccc(/C=N/NC(=O)C2CC2(c2ccccc2)c2ccccc2)cc1 (centres unmarked),17.9
20,COc1cc(NC(=O)COc2cccc(C)c2C)ccc1NC(=O)c1ccco1,13
21,O=C(NCC1CC1)Nc1ccccc1F,18.8

row,SMILES,"hERG current change (%, negative = inhibition) at 10uM [%]"
1,CN(C(=S)Nc1ccc(F)cc1)C(c1ccccc1)c1ccccc1,11.1
2,O=C(CNC(=O)c1ccc(F)cc1)N/N=C/c1cn[nH]c1-c1ccccc1,-18.1
3,CCOC(=O)c1nn(-c2ccccc2)c(=O)cc1OCC(=O)Nc1cc(C)ccc1OC,-44
4,COCCN(Cc1cc2cc3c(cc2nc1Cl)OCO3)C(=O)Nc1ccc(F)cc1,-30
5,Nc1nnc(Cc2cccc(Br)c2)s1,3.51
6,O=C1NC(=Nc2ccccc2)c2ccc([N+](=O)[O-])cc21,3.21
7,O=C(Nc1ccc(Oc2cccnc2)cc1)C1CCN(Cc2ccccc2)CC1,-75.1
8,CCC(CC)C(=O)N1CCN(c2ccccc2)CC1,-2.08
9,CN1CCN(NC(=O)c2ccc(S(=O)(=O)N3CC4(C)CC3CC(C)(C)C4)cc2)CC1.Cl (centres unmarked),-2.07
10,O=c1[nH]c(=O)n(CCC2=CCCCC2)c(O)c1/C=N/Nc1ccccc1,14.8
11,CCNC(=O)C12CCC(C)(c3nc4cc(C)c(C)cc4nc31)C2(C)C (centres unmarked),33.5
12,CC(C)c1ccc(NC(=O)C2CCC(CNC(=O)[C@@H]3Cc4ccccc4CN3)CC2)cc1 (some centres unmarked),9.65
13,CC1CC(C)(C)N2C(=O)C3(Nc4ccccc4S3)c3cccc1c32 (centres unmarked),22.1
14,Cc1nn(-c2ccccc2)c(C)c1NC(=O)COc1ccc([N+](=O)[O-])cc1,-69.4
15,CCN(CC(=O)NCc1ccc(F)cc1)C(=O)Cc1ccc(OC)cc1,-63.5
16,Cc1c([C@H]2[C@@H](CC#N)C2(C)C)c2ccccc2n1C,-10.4
17,CCOC(=O)N1CCC(NC(=O)CC(NS(=O)(=O)c2ccc(Cl)cc2)c2ccco2)CC1 (centres unmarked),-53
18,Cc1ccccc1N1CCN(C2CCCN(C(=O)c3cn4c(C)cccc4n3)C2)CC1 (centres unmarked),-58.1
19,CCc1nnc(NC(=O)C2CCN(c3cnccn3)CC2)s1,4.24
20,CN(C)CCOc1ccccc1-c1ccccc1.O=C(O)C(=O)O,-4.52
21,CCCCCCNc1cc(C)oc(=O)c1C(C)=O,-34.2

row,SMILES,"hERG current change (%, negative = inhibition) at 10uM [%]"
1,Cn1nc(C(=O)NC2CCCC2)c2ccccc2c1=O,1.63
2,CC(=O)Oc1ccccc1N(C(C)=O)S(=O)(=O)c1ccc2ccccc2c1,7.06
3,CC(C)N(CCCNC(=O)Cn1ncc2c([nH]c3ccccc32)c1=O)Cc1ccccc1,-48.1
4,O=C(Nc1cc(S(=O)(=O)N2CCCCC2)ccc1Cl)C1=NN(c2ccccc2)C(=O)CC1,12.6
5,Br.NC1(N)OC(CN2C(=O)c3ccccc3C2=O)CS1 (centres unmarked),-5.75
6,CCCN1C2CCCC1CC(NC(=O)NC1CCCCC1)C2 (centres unmarked),-12.4
7,Cc1ccc(-c2nnc3ccc(SCC(=O)NCc4ccco4)nn23)cc1,-6.59
8,CCOC(=O)C1CCCC(NS(=O)(=O)c2ccc(NC(C)=O)cc2)C1 (centres unmarked),-2.41
9,COc1cc2c(cc1NC(=O)c1cccnc1)CCCC2,14.2
10,COc1ccc(CCN(Cc2ccc(C(C)C)cc2)S(=O)(=O)c2ccc(S(=O)(=O)N(C)C)cc2)cc1OC,-11.1
11,CCN(CC)S(=O)(=O)c1cccc(-c2nnc(SCC(=O)c3cc(C)n(C)c3C)o2)c1,-25.5
12,CCOc1ccc(-n2c(Cc3ccccc3)nnc2SCc2c(C)noc2C)cc1,-74.1
13,COc1ccc(C(=O)NCC(=O)N/N=C/c2ccco2)cc1OC,25.9
14,CCn1c(=O)cc(OCC(=O)NCCCN2CC(C)CC(C)C2)c2ccccc21 (centres unmarked),-12.5
15,COCCN(Cc1cc2cc3c(cc2nc1Cl)OCO3)C(=O)c1cccc(C)c1,-64.3
16,O=C(Nc1ccccc1)N1CCN(Cc2ccccc2)CC1.O=C(O)C(=O)O,11.9
17,O=C1CC2(CCN(C(=O)c3ccccc3Cl)CC2)Oc2ccccc21,-72.7
18,O=C(CCn1nc(-c2ccc(Cl)cc2)ccc1=O)N1CCN(c2ccc(F)cc2)CC1,-52.9
19,Cc1cccc(C(=O)NNS(=O)(=O)c2ccccc2[N+](=O)[O-])c1,1.16
20,Cc1cc(C)n(-c2nc(Nc3ccccc3)nc(-n3nc(C)cc3C)n2)n1,15.6
